Results on 13 compounds are retold here after PubChem BioAssay.

Activity calls are given as the source filed them.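 The calls were made as follows, unless noted: active = inhibition at or above 50% relative to wild type and mutant plate controls; inactive = inhibition below 50%.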

A short description of experiment [1]: inhibitors of TNFa-induced NFkB p65 translocation, primary screen, imaging, HUVEC, MLSMR starter and 10KST1 sets (AID 438;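 active = inhibition above 20% together with a positive visual image hit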;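 also: compound added about 3h40 before a 20 min TNFalpha stimulation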;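 as to inhibition: signal is the nuclear over cytoplasmic p65 intensity ratio per well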). Conditions: HUVEC TNFa-induced p65 nuclear translocation; cell count: measured here: nuclei count (cytotoxicity indicator), at 2.08 µM; inhibition: at 2 µM, stronger effect = higher value, 0% TNFa-plus-vehicle, 100% no-TNFa wells.
Experiment [2] in a line: endothelial E-selectin expression blockers – imaging, HUVEC, immunofluorescence, MLSMR starter and 10KST1 sets, primary screen (AID 487;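 active = visually confirmed hit in the image check and inhibition above 20%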;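 as to inhibition: signal is fraction of cell area covered by stained E-selectin grains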;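 as to nuclei count: 100% = median nuclei count of all wells on the same plate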). Conditions: HUVEC TNFalpha-induced E-selectin immunofluorescence imaging, at 2 µM; inhibition: stronger effect = higher value; nuclei count: measured here: cell number, toxicity.
The nature of experiment [3]: Primary imaging screen for DUSP6 inhibitors that restore phospho-Erk in transfected HeLa cells, chemical complementation (AID 609;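 active = compounds giving at least 50% inhibition in the cell-based MKP-3 phosphatase rescue imaging test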;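 as to inhibition: phospho-Erk level distribution per well compared with pooled transfected vehicle control wells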). Conditions: HeLa MKP-3 transfected, phospho-Erk imaging KS statistic, at 10 µM, cells stimulated with TPA for 15 min.
For experiment [4], the target named is Dual specificity protein phosphatase 6 (Homo sapiens) (UniProt Q16828). The experiment is described as above. Conditions: HeLa MKP-3 transfected, phospho-Erk imaging KS statistic; at 10 µM; stronger effect = higher value; cells stimulated with TPA for 15 min.
Experiment [5] has as its target Voltage-gated potassium channel subunit beta-2 (Rattus norvegicus) (UniProt P62483). The experiment in a line: inhibitors of rat Kvbeta2 reductase activity – biochemical, NADPH fluorescence, primary screen (AID 622;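 active = fluorescence slope higher than the sample average by over 3 SD, cut at about -0.22 in these data, passing the limit was not always enough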;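 also: slope of raw intensity against log time taken from 70 to 1610 s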). Conditions: recombinant KvBeta, 4-cyanobenzaldehyde reduction, at 10 µM, stronger effect = higher value.
The target is the same in experiment [6]. As to the kind of experiment: enhancers of rat Kvbeta2 NADPH turnover – biochemical, NADPH fluorescence, primary screen (AID 623;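 active = NADPH fluorescence slope more negative than the mean of all samples by about 3 SD, 99.7% confidence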;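 also: fluorescence intensity change per second fitted from 20 to 320 s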). Conditions: Recombinant KvBeta, NADPH fluorescence decrease slope, 10 min; at 10 µM; stronger effect = lower value.
For experiment [7], the target named is Alpha-2C adrenergic receptor (Homo sapiens) (UniProt P18825). The experiment in a line: compounds altering alpha2C-coupled GIRK flux – cell-based, HEK293 alpha2C/GIRK1/2, thallium flux, primary screen (AID 624;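 active = fluorescence slope after compound addition differing from the mean of all screened samples at 99.7% confidence, in either direction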;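 also: slope of fluorescence ratio to pre-addition baseline per second over 15 to 24 s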). Conditions: thallium flux BTC fluorescence, at 10 µM, actives lie on both sides.
A short description of experiment [8]: inhibitors of larval lipid processing in zebrafish, primary screen, whole organism, PED6 fluorescence, gall bladder and intestine (AID 686;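 active = a full or partial loss of lipid-probe fluorescence in the fish gall bladder, intestine or both, judged by eye; inactive = no fluorescence loss, or compound toxic to the fish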;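 also: larvae 5 to 7 days old with five fish per well; signal comes from phospholipase A2 cleavage of quenched PED6 carried via bile; overnight exposure to compound and PED6 before scoring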). Conditions: Zebrafish larvae PED6 lipid processing, fluorescence scoring; screened at 20 µM (by protocol).
Experiment [9] can be described thus: loss of swimming-algae plug formation – whole organism, Chlamydomonas reinhardtii, WT vs cilia-less mutant, absorbance, 96-well, primary screen (AID 463189).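 Also: 0% = wild type cc124 cells in DMSO and 100% = ciliumless bld1 mutant cells.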 The conditions noted are these: Chlamydomonas reinhardtii gravitaxis, OD600 absorbance, 2 days; at 10 µM; stronger effect = higher value.
Experiment [10] concerns the target Muscarinic acetylcholine receptor M4 (Homo sapiens) (UniProt P08173). The experiment in a line: M4-linked GIRK flux change, two-sided – cell-based, HEK293 M4/GIRK, thallium flux, BTC-AM, M4 allosteric agonist project, primary screen (AID 625;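 active = fluorescence slope after compound addition differing from the mean of all tested samples at 99.7% confidence, mostly higher but some lower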;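 also: thallium influx through GIRK channels coupled to M4 in HEK293 cells with BTC-AM dye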). The conditions noted are these: at 10 µM, actives lie on both sides.
Where [11] appears, read: measured here: cell density z-score.
The mark [12] stands for this setting: measured here: nuclear c-Myc green intensity z-score.
Where [13] appears, read: measured here: nuclear pErk red intensity z-score, stronger effect = higher value.

Muscarinic acetylcholine receptor M4 (Homo sapiens), sequence (P08173 whole entry, looked up): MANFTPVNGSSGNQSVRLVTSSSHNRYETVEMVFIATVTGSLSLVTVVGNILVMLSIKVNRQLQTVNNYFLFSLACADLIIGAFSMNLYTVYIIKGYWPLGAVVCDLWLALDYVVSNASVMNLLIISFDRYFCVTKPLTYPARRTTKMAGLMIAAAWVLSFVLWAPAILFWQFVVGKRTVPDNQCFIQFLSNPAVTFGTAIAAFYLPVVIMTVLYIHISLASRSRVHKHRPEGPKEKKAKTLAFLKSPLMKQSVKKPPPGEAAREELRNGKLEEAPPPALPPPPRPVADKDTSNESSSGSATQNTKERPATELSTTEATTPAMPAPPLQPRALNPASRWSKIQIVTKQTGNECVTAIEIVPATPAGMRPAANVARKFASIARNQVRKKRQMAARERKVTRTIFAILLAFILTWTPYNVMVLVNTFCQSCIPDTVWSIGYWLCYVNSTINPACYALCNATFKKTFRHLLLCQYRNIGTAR
Voltage-gated potassium channel subunit beta-2 (Rattus norvegicus), sequence (P62483 whole entry, looked up): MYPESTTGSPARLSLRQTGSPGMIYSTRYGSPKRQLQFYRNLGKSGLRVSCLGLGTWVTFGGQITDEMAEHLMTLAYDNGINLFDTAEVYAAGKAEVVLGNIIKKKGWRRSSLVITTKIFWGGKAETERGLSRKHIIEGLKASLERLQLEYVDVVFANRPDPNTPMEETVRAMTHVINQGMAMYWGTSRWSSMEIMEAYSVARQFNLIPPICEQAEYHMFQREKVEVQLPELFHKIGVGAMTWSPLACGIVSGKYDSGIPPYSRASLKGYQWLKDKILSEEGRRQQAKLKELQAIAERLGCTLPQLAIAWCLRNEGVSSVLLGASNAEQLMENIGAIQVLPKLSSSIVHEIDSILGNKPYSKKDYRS
Alpha-2C adrenergic receptor (Homo sapiens), sequence (P18825 whole entry, looked up): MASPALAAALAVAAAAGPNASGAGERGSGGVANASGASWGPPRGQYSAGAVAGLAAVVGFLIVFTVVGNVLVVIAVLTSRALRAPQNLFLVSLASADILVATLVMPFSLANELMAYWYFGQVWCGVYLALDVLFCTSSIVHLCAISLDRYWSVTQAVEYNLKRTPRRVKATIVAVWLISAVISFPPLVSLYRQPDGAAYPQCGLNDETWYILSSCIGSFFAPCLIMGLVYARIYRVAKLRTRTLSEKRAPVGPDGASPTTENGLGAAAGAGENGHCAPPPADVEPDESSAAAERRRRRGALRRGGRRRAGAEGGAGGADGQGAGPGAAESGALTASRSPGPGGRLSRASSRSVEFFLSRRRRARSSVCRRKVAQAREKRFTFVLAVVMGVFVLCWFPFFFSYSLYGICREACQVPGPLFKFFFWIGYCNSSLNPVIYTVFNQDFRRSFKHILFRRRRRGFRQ
Dual specificity protein phosphatase 6 (Homo sapiens), sequence (Q16828 whole entry, looked up): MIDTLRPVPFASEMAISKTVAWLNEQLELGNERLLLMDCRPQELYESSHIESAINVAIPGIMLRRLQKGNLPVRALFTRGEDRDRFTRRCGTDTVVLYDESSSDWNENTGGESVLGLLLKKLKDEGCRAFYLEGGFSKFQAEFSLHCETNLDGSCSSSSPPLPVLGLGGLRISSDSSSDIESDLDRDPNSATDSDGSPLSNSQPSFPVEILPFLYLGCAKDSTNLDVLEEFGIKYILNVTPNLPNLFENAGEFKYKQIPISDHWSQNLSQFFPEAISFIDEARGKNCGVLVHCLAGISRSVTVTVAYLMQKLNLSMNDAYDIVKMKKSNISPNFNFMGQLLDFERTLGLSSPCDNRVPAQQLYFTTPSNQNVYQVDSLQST

For orientation: inhibition means the relative decrease from the control value, in per cent. With `CNc1oc(-c2ccc(Cl)cc2)nc1C#N`, the cell count in experiment [1] was determined as 444. The inhibition in experiment [1] was -4.2% (inactive); in experiment [2], -114% (inactive); in [4], 6.04% (inactive); in [9] it was 7.15% (inactive). Further, the nuclei count in experiment [2] was found to be 169%. Further, the z-score in experiment [3] (setting [11]) was -1.3; in experiment [3] (setting [12]), -0.483; in experiment [3] (setting [13]), -0.6. Moreover, in experiment [5], the fluorescence slope was -0.263 (inactive). Further, the NADPH fluorescence slope in [6] is -4.5e-06 (inactive). The slope in experiment [7] was 0.00621 (inactive). Besides, the result in experiment [8] was inactive.
In the case of `CCOC(=O)c1c(C)[nH]sc1=S`, the cell count in experiment [1] turned out to be 569. The inhibition was -2.6% (inactive) in experiment [1], 42.2% (inactive) in [2], 9.82% (inactive) in experiment [4] and 30.1% (inactive) in experiment [9]. Also, in [2], the nuclei count worked out at 95.8%. Moreover, the z-score in experiment [3] (setting [11]) was -1.01; in [3] (setting [12]), 0.222; in [3] (setting [13]), 0.907. In addition, in experiment [5], the fluorescence slope was -0.335 (inactive). Further, the NADPH fluorescence slope in experiment [6] was -1.2e-06 (inactive). In addition, in experiment [7], the slope was 0.00974 (inactive). Also, in experiment [8], the outcome was inactive.
In the case of `Cc1ccc2[nH]c3c(c2c1)CCCC3C(N)=O` (centres undefined), the cell count in experiment [1] amounted to 548. Further, the inhibition was -27.5% (inactive) in experiment [1], -103% (inactive) in experiment [2], -16.8% (inactive) in [4] and 3.14% (inactive) in experiment [9]. The nuclei count in experiment [2] was found to be 183%. For the same compound, the z-score in [3] (setting [11]) is -1.12; in experiment [3] (setting [12]), 0.929; in [3] (setting [13]), -1.27. Moreover, the fluorescence slope in [5] is -0.508 (inactive). Besides, the NADPH fluorescence slope in experiment [6] was -2.9e-05 (inactive). In addition, the slope in [7] was 0.00527 (inactive). Besides, the compound was classed as inactive in experiment [8].
For the compound `CCCc1nc(NC2CCCCC2)c(C#N)c2c1COC(C)(C)C2`, the cell count in [1] was 517. Also, the inhibition is -11.1% (inactive) in [1], -55.9% (inactive) in experiment [2], -3.95% (inactive) in experiment [4] and -12.9% (inactive) in experiment [9]. The nuclei count in [2] was found to be 114%. In addition, the z-score was -0.306 in experiment [3] (setting [11]), -0.0962 in [3] (setting [12]) and -0.825 in experiment [3] (setting [13]). Moreover, the fluorescence slope in experiment [5] is -0.492 (inactive); in experiment [10] it was 0.00613 (inactive). For the same compound, the NADPH fluorescence slope in experiment [6] is -6.5e-05 (inactive). The compound was classed as inactive in experiment [8].
For the compound `CC(C)(C)c1nnc2sc(SCC(=O)c3ccccc3)nn2c1=O`, the cell count in [1] came to 619. The inhibition in [1] is 3.4% (inactive); in experiment [2], -55% (inactive); in experiment [4] it was -7.67% (inactive); in [9], 11.5% (inactive). Moreover, the nuclei count in [2] amounted to 105%. In addition, the results for the z-score in experiment [3] (setting [11]), in [3] (setting [12]) and in [3] (setting [13]) were -1.21, -0.101 and 1.16, respectively. For the same compound, the values for the fluorescence slope in experiment [5] and in experiment [10] were -0.455 (inactive) and 0.00537 (inactive), respectively. For the same compound, the NADPH fluorescence slope in experiment [6] was -6.8e-05 (inactive). In addition, in experiment [8], the call was inactive.
On to `Cc1cc(NC(=O)CSc2nc(-c3cccnc3)ccc2C#N)no1`, for which the cell count in experiment [1] came to 733. The inhibition in experiment [1] was -10.3% (inactive); in experiment [2], -53% (inactive); in experiment [4], 4.25% (inactive); in experiment [9], 44.8% (inactive). The compound also yielded a nuclei count in [2] of 171%. The z-score was 0.472 in experiment [3] (setting [11]), 0.655 in experiment [3] (setting [12]) and -0.248 in [3] (setting [13]). For the same compound, the fluorescence slope in [5] was -0.414 (inactive); in [10] it was 0.00502 (inactive). In [6], the NADPH fluorescence slope is -4.1e-05 (inactive). Also, the call in experiment [8] was inactive.
As to `N#Cc1nc(-c2cccs2)oc1NCCN1CCOCC1`, in [1], the cell count worked out at 666. The inhibition is 6.6% (inactive) in [1], -60.7% (inactive) in [2], 10.9% (inactive) in experiment [4] and 6.5% (inactive) in experiment [9]. In experiment [2], the nuclei count is 146%. The z-score is 0.927 in [3] (setting [11]), 0.0167 in experiment [3] (setting [12]) and -0.446 in [3] (setting [13]). For the same compound, the fluorescence slope is -0.0476 (inactive) in experiment [5] and 0.00626 (inactive) in experiment [10]. The NADPH fluorescence slope in experiment [6] was -2.5e-05 (inactive). For the same compound, in experiment [8], the compound was called inactive.
As to `CCN1CCc2c(C#N)c(N3CCOCC3)nc(NCCO)c2C1`, the cell count in experiment [1] is 566. The inhibition in experiment [1] was -9.7% (inactive); in [2], -122% (inactive); in [4], -9.53% (inactive); in experiment [9] it was -3.77% (inactive). The compound also returned a nuclei count in experiment [2] of 151%. Besides, the z-score in [3] (setting [11]) was 1.19; in experiment [3] (setting [12]) it was -1.68; in experiment [3] (setting [13]), -1.24. The fluorescence slope is -0.456 (inactive) in experiment [5] and 0.0043 (inactive) in experiment [10]. Further, the NADPH fluorescence slope in experiment [6] was -9.7e-05 (inactive). Besides, the outcome in experiment [8] was inactive.
With `CCOC(=O)C1/C(=N\O)CC(C)(O)C(C(=O)OCC)C1c1ccc(OC)c(OC)c1` (centres undefined), in experiment [1], the cell count turned out to be 573. Moreover, the inhibition in [1] is -0.9% (inactive); in experiment [2], -36% (inactive); in experiment [4], 1.98% (inactive); in [9] it was 1.71% (inactive). The same compound gave a nuclei count in experiment [2] of 149%. The z-score in [3] (setting [11]) is 0.422; in [3] (setting [12]) it was -0.512; in [3] (setting [13]), -0.582. Also, the values for the fluorescence slope in experiment [5] and in experiment [10] were -0.416 (inactive) and 0.0045 (inactive), respectively. In addition, the NADPH fluorescence slope in experiment [6] was -5.9e-05 (inactive). The compound was classed as inactive in experiment [8].
For the compound `CCC(NC(=O)Nc1ccc(O)cc1)(C(F)(F)F)C(F)(F)F`, the cell count in [1] was found to be 709. The inhibition in experiment [1] is -9.4% (inactive); in [2], 18.3% (inactive); in [4], -3.95% (inactive); in experiment [9] it was 2.89% (inactive). In experiment [2], this compound showed a nuclei count of 156%. Further, the z-score in experiment [3] (setting [11]) was -0.865; in [3] (setting [12]), 0.673; in experiment [3] (setting [13]) it was 0.754. Also, the values for the fluorescence slope in [5] and in experiment [10] were -0.448 (inactive) and 0.00524 (inactive), respectively. Further, the NADPH fluorescence slope in [6] was -3.4e-05 (inactive). Also, the result in experiment [8] was inactive.
Regarding `Cc1ccc(Cn2ncc3c(N4CCN(c5ccc(C)cc5)CC4)ncnc32)cc1`, in experiment [1], the cell count is 548. The inhibition is -0.1% (inactive) in [1], 2.9% (inactive) in [2], 17.8% (inactive) in experiment [4] and -10.9% (inactive) in [9]. In addition, the nuclei count in experiment [2] stood at 164%. Besides, the z-score amounted to 0.777 in experiment [3] (setting [11]), 0.779 in experiment [3] (setting [12]) and 1.42 in experiment [3] (setting [13]). The fluorescence slope in experiment [5] was -0.39 (inactive); in experiment [10] it was 0.00638 (inactive). In addition, in experiment [6], the NADPH fluorescence slope was -5.3e-05 (inactive). Besides, the call in experiment [8] was inactive.
`Cc1cc(/C(O)=C2\C(=O)C(=O)N(CCN(C)C)C2c2ccncc2)ccc1OCc1ccccc1` (centres undefined): the cell count in experiment [1] came out at 664. In addition, the inhibition in experiment [1] was -0.2% (inactive); in experiment [2], 9.6% (inactive); in experiment [4] it was 5.35% (inactive); in experiment [9] it was 3.31% (inactive). In experiment [2], this compound gave a nuclei count of 174%. In addition, the results for the z-score in experiment [3] (setting [11]), in experiment [3] (setting [12]) and in experiment [3] (setting [13]) were -0.686, 0.247 and -0.699, respectively. Further, the values for the fluorescence slope in [5] and in experiment [10] were -0.481 (inactive) and 0.00492 (inactive), respectively. For the same compound, in [6], the NADPH fluorescence slope is -5.4e-05 (inactive). Further, the outcome in [8] was inactive.
Regarding `O=C1CCC(=O)N1CN(Cc1ccco1)CN1C(=O)CCC1=O`, the cell count in experiment [1] came to 512. Besides, the inhibition was -4.8% (inactive) in [1], -33.2% (inactive) in experiment [2], 37.7% (inactive) in experiment [4] and 13.2% (inactive) in experiment [9]. In [2], this compound returned a nuclei count of 158%. In addition, the z-score in [3] (setting [11]) was 2.24; in [3] (setting [12]), -1.47; in experiment [3] (setting [13]) it was 0.89. In addition, the fluorescence slope in experiment [5] was -0.376 (inactive); in [10], 0.00674 (inactive). Further, the NADPH fluorescence slope in experiment [6] was -1.3e-05 (inactive). Moreover, in experiment [8], the outcome was inactive.
